Results filed as inconclusive are left out. Values without a mark were called inactive. Calls follow the shape of the full dose curve.
% is scaled to controls: 0 for no effect and ±100 for the full control effect.

Thyrotropin receptor (Homo sapiens), sequence (P16473 whole entry, looked up): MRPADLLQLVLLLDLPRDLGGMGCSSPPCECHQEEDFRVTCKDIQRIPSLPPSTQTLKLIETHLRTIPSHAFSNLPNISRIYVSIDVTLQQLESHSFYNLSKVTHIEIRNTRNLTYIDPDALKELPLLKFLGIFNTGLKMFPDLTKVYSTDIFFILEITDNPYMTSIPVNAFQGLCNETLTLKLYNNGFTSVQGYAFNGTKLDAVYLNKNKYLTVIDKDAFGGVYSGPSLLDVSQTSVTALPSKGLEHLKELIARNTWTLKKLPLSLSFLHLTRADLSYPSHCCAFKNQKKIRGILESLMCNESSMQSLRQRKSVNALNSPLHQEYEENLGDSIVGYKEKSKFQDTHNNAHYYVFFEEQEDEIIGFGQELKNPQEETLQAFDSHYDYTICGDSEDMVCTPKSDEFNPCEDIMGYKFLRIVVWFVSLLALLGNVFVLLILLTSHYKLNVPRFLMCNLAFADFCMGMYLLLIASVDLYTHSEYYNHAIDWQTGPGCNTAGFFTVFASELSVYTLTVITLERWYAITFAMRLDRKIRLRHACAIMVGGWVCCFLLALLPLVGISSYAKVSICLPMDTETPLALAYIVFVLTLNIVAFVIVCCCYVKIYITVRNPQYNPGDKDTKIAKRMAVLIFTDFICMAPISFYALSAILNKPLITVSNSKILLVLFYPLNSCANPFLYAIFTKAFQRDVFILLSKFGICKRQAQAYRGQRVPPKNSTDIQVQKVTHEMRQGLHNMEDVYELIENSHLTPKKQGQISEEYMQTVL

The assay has as its target Thyrotropin receptor (Homo sapiens) (UniProt P16473). In words: qHTS assay to identify small molecule antagonists of the thyroid stimulating hormone receptor (TSHR) signaling pathway (AID 1259385). Also: nearly all actives have a fitted effect of over 20% in size. The following applies: TSHR-HEK293 cAMP HTRF, TSH-stimulated antagonist mode; series mostly up to 92.4 µM; activity change, negative = inhibition: at the top concentration. The source says:
U.S. Tox21 Program National Center for Advancing Translational Sciences [NCATS] NIH Chemical Genomics Center [NCGC] U.S. Environmental Protection Agency [EPA] National Institutes of Environmental Health Sciences [NIEHS] National Toxicology Program [NTP] U.S. Food and Drug Administration [FDA] Tox21 Assay Overview: TSHR is the receptor for thyrotropin (thyroid stimulating hormone or TSH), a member of the glycoprotein hormone family. TSH is released by the anterior pituitary gland and is the main regulator of thyroid gland growth and development. Upon binding circulating thyrotropin, a G-protein signal cascade activates adenylyl cyclase and […] cAMP concentration is increased. cAMP is a key second messenger involved extensively in cellular signal transduction pathways associated with the majority of G-protein coupled receptors (GPCRs). The activation of these GPCRs by neurotransmitters, lipids, nucleotides, peptides and hormones results in the activation or the inhibition of plasma membrane-bound adenylate cyclase through heterotrimeric G-proteins. A cell-based TSHR assay can be used to screen chemical compounds that modulate TSHR either in agonist or antagonist mode.
Tox21 Assay Protocol Summary: TSHR-Hek293 cells were dispensed at 800 cells/4uL/well in 1536-well white plates using a Multidrop dispenser. After the assay plates were incubated at a 37C/5% CO2 incubator for 18 hrs, 23 nL of compounds dissolved in DMSO, positive controls or DMSO only was transferred to the assay plate by a pin tool, followed by 1 ul medium containing Ro20-1724. For the antagonist mode screening, 1 uL of TSH was added on the top of the cell/compound mixtures to achieve a final agonist concentration of 1.5 ng/mL. After 30 min of incubation at room temperature, 2.5 ul/well of cAMP-d2 and 2.5 ul/well of anti-cAMP-cryptate were added respectively into the assay plates using a Flying Reagent Dispenser. The plates were incubated at room temperature for 1 hr. The fluorescence intensity in the plates was measured using an Envision plate reader. Each test compound was measured at 15 concentrations and in triplicates.
(In general: In qHTS, concentration-response curves come from the screen itself.)
In the case of `C=C(C)C(=O)OCCNC(C)(C)C`, the “activity change, negative = inhibition” value was 3.53%.

In the case of `CC(=O)NCCCCCC(=O)O`, the “activity change, negative = inhibition” value is 0.282% [at 42.5 µM].

For `O=C(O)c1ccc(Cl)cc1Cl`, the “activity change, negative = inhibition” value is -11.5%.

As to `c1ccc2c(c1)ccc1c3ccccc3ccc21`, the “activity change, negative = inhibition” value was 1.04% [at 42.5 µM].

For the compound `CCOC(=O)c1ccc(OC(=O)CCCCCN=C(N)N)cc1`, the “activity change, negative = inhibition” value was -0.0431% [at 42.5 µM].

For the compound `O=C(O)Cc1ccc(Cl)cc1Cl`, the “activity change, negative = inhibition” value was 2.74%.

On to `CC(=O)c1sc(C)nc1C`, for which the “activity change, negative = inhibition” value is -0.389%.

As to `CC(=O)Nc1cccc(C)c1`, the “activity change, negative = inhibition” value was 0.895%.

Turning to `CC1=C(C(=O)O)N2C(=O)[C@@H](NC(=O)[C@H](N)c3ccc(O)cc3)[C@H]2SC1`, the “activity change, negative = inhibition” value was 1.03% [at 42.5 µM].

Turning to `O=C(O)c1cc(Cl)cc([N+](=O)[O-])c1Cl`, the “activity change, negative = inhibition” value was 0.365%.

With `Cc1cc(C(C)(C)C)c(O)c(C)c1CC1=NCCN1`, the “activity change, negative = inhibition” value is 1.04% [at 42.5 µM].

`CCC(CC)CO`: the “activity change, negative = inhibition” value was 0.229%.

`C[C@@H]1O[C@@H](O[C@@H]2[C@@H](O)[C@H](OCCc3ccc(O)c(O)c3)O[C@H](CO[C@@H]3O[C@H](CO)[C@@H](O)[C@H](O)[C@H]3O)[C@H]2OC(=O)/C=C/c2ccc(O)c(O)c2)[C@H](O)[C@H](O)[C@H]1O`: the “activity change, negative = inhibition” value was 0.197%.

In the case of `COCCOCCOCCOCCOCCO`, the “activity change, negative = inhibition” value was 1.48%.

`CCCCCCOc1ccccc1C(N)=O`: the “activity change, negative = inhibition” value was -0.0258% [at 42.5 µM].

As for `CCCCOC(=O)c1ccccc1`, the “activity change, negative = inhibition” value was -0.899%.

With `COc1ccc(OC)c(Cl)c1`, the “activity change, negative = inhibition” value was 0.721%.

As for `O=C(CCNNC(=O)c1ccncc1)NCc1ccccc1`, the “activity change, negative = inhibition” value was 3.48% [at 42.5 µM].

`CCCCNC1CC(C)(C)NC(C)(C)C1`: the “activity change, negative = inhibition” value was 2.25%.

`CCCCCCCCCC(C)=O`: the “activity change, negative = inhibition” value was -0.732%.

`CC(C)CC(=O)O`: the “activity change, negative = inhibition” value is 0.307%.

Turning to `CN1CCN(CC(=O)N2c3ccccc3C(=O)Nc3cccnc32)CC1`, the activity change, negative = inhibition is 0.681% [at 8.39 µM].

`Nc1ncnc(Nc2ccccc2)n1`: the “activity change, negative = inhibition” value was -4.16% [at 42.5 µM].

In the case of `O=C(O)C(=O)Cc1ccccc1`, the “activity change, negative = inhibition” value is 4.11%.

Turning to `CC(C)(C)OC(=O)c1ccc(O)cc1`, the “activity change, negative = inhibition” value was -1.04%.

As for `CC(=O)Nc1ccc(S(=O)(=O)Nc2ccc([N+](=O)[O-])cc2)cc1`, the “activity change, negative = inhibition” value was -0.0258% [at 42.5 µM].

For `CCCC/C=C/C=C\C=O`, the “activity change, negative = inhibition” value was 7.2%.

Take `CCNC(=O)C1CC(C)CCC1C(C)C` (stereo not given): the “activity change, negative = inhibition” value is -2.45%.

Turning to `Cc1cc(NC(=O)C2=C(O)c3ccccc3S(=O)(=O)N2C)no1`, the “activity change, negative = inhibition” value was 2.49% [at 42.5 µM].

Turning to `Cc1ccccc1N=O`, the “activity change, negative = inhibition” value is 2.01%.

With `COc1cc(N)ccc1C`, the “activity change, negative = inhibition” value is -1.56%.

For the compound `CC(C)=CCOC(=O)c1ccccc1`, the “activity change, negative = inhibition” value was -1.92%.

In the case of `BrCCCCCBr`, the “activity change, negative = inhibition” value was 3.82%.

As for `BrCc1cccc(Oc2ccccc2)c1`, the “activity change, negative = inhibition” value is -0.154%.

Take `O=Cc1ccc(Cl)c(Cl)c1`: the “activity change, negative = inhibition” value is -2.01%.

Regarding `CN(C)C(=O)CNC(=O)Cc1ccccc1`, the “activity change, negative = inhibition” value is -0.106% [at 42.5 µM].

For `CCN(CC)CC(=O)Nc1c(C)cccc1C`, the “activity change, negative = inhibition” value is -4.74% [at 42.5 µM].

With `CCCCCCCCOS(=O)(=O)O`, the “activity change, negative = inhibition” value was -0.244%.

In the case of `Cc1ccc2c(c1)OCC(=O)CO2`, the “activity change, negative = inhibition” value is 3.47%.

In the case of `CC(C)N(c1ccccc1)C(C)C`, the “activity change, negative = inhibition” value is 2.36%.

Source of the values: PubChem BioAssay (Tox21).
